Bioassay records (PubChem)
Only a selection was taken, and hits are over-represented in it overall.
IMPase inh: IMPase inhibition in cells; P97697; CHO-M1 cells, IP1 accumulation, HTRF TR-FRET ratio; inhibition (IP1 accumulation), % at 46.1 µM; 120,000 tested, under 10 active; active = well fitted curve in the direction sought with a large enough effect in the signal ratio, not every such curve was filed as active; inconclusive = small, poorly fitted or top-dose-only effect, or a change in a side signal; inactive = no such curve, though single readings can be large or run the other way; the % refers to the signal ratio;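 also: cells stimulated with carbachol in lithium chloride buffer; plate controls were DMSO basal wells for no effect and reference inhibitor wells for full effect; higher means more IMPase inhibition seen as more IP1 and lower FRET ratio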
Target sequence (P97697 whole entry, looked up): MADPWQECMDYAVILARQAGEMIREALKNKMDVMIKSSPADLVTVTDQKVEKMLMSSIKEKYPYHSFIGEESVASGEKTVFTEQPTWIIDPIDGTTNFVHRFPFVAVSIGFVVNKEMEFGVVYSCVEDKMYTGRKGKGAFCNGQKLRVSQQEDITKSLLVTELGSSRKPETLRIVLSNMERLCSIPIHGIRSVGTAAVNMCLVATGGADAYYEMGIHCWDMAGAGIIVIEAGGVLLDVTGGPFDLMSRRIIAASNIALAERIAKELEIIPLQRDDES
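Cellular IMPase inhibition is scored as a rise in cytosolic IP1, detected by competitive TR-FRET between d2-labelled IP1 and a europium anti-IP1 antibody. M1-expressing CHO cells were stimulated with carbachol for 30 min at 37C, with lithium (50 mM LiCl) present in the buffer.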
Lamin A splicing: LMNA splicing modulation; HeLa LMNA splicing GFP/RFP minigene ratio, 48 h; Potency, µM (top dose mostly 46.1 µM), inactives show top-dose ratio change, negative = inhibition, actives largely listed as inhibitors; hit rate 0.01% among 200,000; AID 1487; active = well fitted inhibition curve with a large enough effect in the signal ratio, with a control signal flat, not every such curve was filed as active; inconclusive = small, poorly fitted or top-dose-only effect, or effect the other way, or a change in a side signal; the % refers to the signal ratio; also: potency is read from the fitted curve at half-maximal effect
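S3 HeLa stable clones carrying a lamin A-EGFP splicing minigene plus DsRed2 were seeded at 600 cells/well in Opti-MEM with 2% FBS, pin-dosed and incubated 48 h at 37°C. Acumen cytometry (488 nm) gave the GFP/RFP total-intensity ratio.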
IMPase Li inh: cell-permeable IMPase inhibitors with lithium potentiation. Potency, µM (doses to about 59.4 µM), for inactives: at the highest dose activity, negative = IMPase inhibition, most hits filed as inhibitors. AID 1457. hit rate 0.35% among 210,000. CHO-M1 cells, IP1 TR-FRET (IP-One), carbachol + lithium; active = well fitted inhibition curve with a large enough effect; inconclusive = small, poorly fitted or top-dose-only effect; inactive = no such curve, though single readings can be large or run the other way;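 also: IP1 builds up when IMPase is blocked and the TR-FRET signal falls; potency is read from the fitted curve at half-maximal effect; plate controls were basal vehicle for no effect and high inhibitor control for full effect; nearly all actives have a fitted effect of over 50% in size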
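Steps: plate 2000 CHO-M1 cells per well and culture 16–30 h; add compound and lithium; incubate 30 min, 37C; add d2-IP1 tracer and Eu cryptate anti-IP1 antibody in lysis buffer; read after 10 min at room temperature.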
* hit, by the source's call; ? = inconclusive; nt = not tested or not shown; ! = repeats disagree; [ ] = remark or other dose. Unless noted, % is scaled to controls: 0 for no effect and ±100 for the full control effect.

SMILES	IMPase inh	Lamin A splicing	IMPase Li inh
C/C(N)=C(/C#N)C(=O)CSc1nc2ccccc2c(=O)n1-c1ccc(C)c(Cl)c1	3.8	-13.2%	11.2µM*
COc1ccc(NC(=O)c2cc3c(=O)n(C)c4ccccc4c3n2C)cc1OC	7.8	?	14.4%[38.3 µM]
O=C(O)CCc1ccc(-c2ccc(Cl)cc2)o1	-5.4	0.2%	0.5%[38.3 µM]
c1ccc(/C(=N/Nc2nc3ccccc3s2)c2ccccn2)cc1	nt	nt	16.4%
O=C(CSc1cccc2cccc(Cl)c12)OCC(=O)N1CCN(C(=O)c2ccco2)CC1	-27.0	1.1%	10µM*
Cc1cc(C)cc(NC(=O)Cn2c(C(F)(F)F)nc3ccccc32)c1	4.5	nt	nt
Cn1cc(S(=O)(=O)N2CCOCC2)cc1C(=O)Nc1ccc(Cl)c(C(F)(F)F)c1	nt	15.1%[46 µM]	nt
COc1ccccc1[C@H]1C(c2cccc(C)c2)=NN(c2ccccc2)[C@@H]1CO	nt	nt	-29.2%
c1ccc(C2=NN[C@@H]3c4ccccc4-c4ccccc4N3C2)cc1	nt	nt	-6.7%
Cc1ccccc1-c1ccccc1N	nt	10.0%	-2.9%
Cc1ccc(C)c(/C(O)=C2\C(=O)C(=O)N(Cc3cccnc3)C2c2cccnc2)c1 (stereo not drawn)	-23.5	20.7%	7.08µM*
Cc1cc(NC(=O)CSc2nc(-c3ccccc3)c(C#N)c(=O)[nH]2)no1	?	10.1%	7.94µM*
CC(=O)c1c(C)nc2ccc(Br)cc2c1-c1ccccc1	nt	5.5%[46 µM]	9.6%
Cc1ccccc1C(=O)Nc1nnc(SCc2cc(=O)n3ccccc3n2)s1	nt	10.4%[46 µM]	nt
Cc1ccc(-c2cc(C(=O)O)c3cc(Br)ccc3n2)o1	nt	-4.3%	11.2µM*
CSc1nnc(NC(=O)CCc2ccccc2)s1	-6.2	-2.5%	28.2µM*
COc1cc(NC(=O)c2cc3c(=O)n(C)c4ccccc4c3n2C)cc(OC)c1OC	?	9.0%	3.55µM*
CCOC(=O)c1cnc2c(-c3ccc(Cl)cc3)cnn2c1C	nt	?	-1.3%
CCCOc1ccc(/C(O)=C2/C(=O)C(=O)N(CCOC)C2c2cccnc2)cc1 (stereo not drawn)	-12.0	?	11.2µM*
O=C(N/N=C/c1sc(N2CCOCC2)nc1-c1ccccc1)c1ccccc1O	nt	?	21.9%
CC(C)(C)c1ccc(S(=O)(=O)/C=C\C#N)cc1	20.3	nt	31.8%
CCCC1(c2ccccc2)NC(=O)N(CC(=O)Nc2sc(-c3ccccc3)cc2C(=O)OCC)C1=O (stereo not drawn)	?	4.2%	2.82µM*
CC[C@H](CN(C)C)C(=O)c1ccco1	nt	nt	3.6%
O=C(O)c1nnsc1-c1ccc(-c2snnc2C(=O)O)cc1	nt	nt	-1.2%
COc1ccccc1[C@H]1C(c2ccccc2)=NN(c2ccccc2)[C@@H]1CO	nt	nt	25.1µM*
SMILES	IMPase inh	Lamin A splicing	IMPase Li inh
CCCOc1ccc(/C(O)=C2/C(=O)C(=O)N(CCCOC)C2c2ccncc2)cc1 (stereo not drawn)	-7.5	-3.4%	-24.2%[38.3 µM]
COC(=O)C1CC1C(NC(=O)[C@H]1CCCCN1)c1ccccc1 (stereo partly drawn)	nt	nt	1.3%
COc1ccccc1C(=O)NCc1nc2cccnc2n1Cc1ccc(F)cc1	nt	-0.7%[46 µM]	nt
COc1cccc([C@@H]2Oc3ccc(OC)cc3C(=O)[C@H]2OC(=O)Nc2ccc(OC(F)F)cc2)c1	nt	nt	7.3%
O=c1cc(-c2cccs2)oc2ccc(Cl)cc12	-28.4	?	nt
OC[C@@H]1[C@@H](c2ccc(Cl)cc2)C(c2ccccc2)=NN1c1ccccc1	nt	nt	22.4µM*
CCn1c(SCC(=O)Nc2nc3c(s2)CCCC3)nnc1-c1ccccc1	-4.1	?	7.4%[38.3 µM]
Oc1ccc2ccccc2c1Cc1c(O)ccc2ccccc12	nt	nt	-4.9%
CN[C@]1(C)[C@@H]2CC[C@@H](C2)C1(C)C	-1.3	nt	nt
Cc1cc(C)nc(NS(=O)(=O)c2ccc(NC(=O)CSc3nc(-c4ccccc4)c(C#N)c(=O)[nH]3)cc2)n1	nt	-4.7%[9.22 µM]	11.2µM*
Cc1ccc(Cl)cc1NC(=O)c1ccc2nc(CCc3ccccc3)oc2c1	nt	15.9%[46 µM]	nt
CC(C)N(Cc1ccccc1)S(=O)(=O)c1n[nH]c(C(C)(C)C)n1	nt	nt	7.8%
COC(=O)c1sccc1NC(=O)C1CC=CCC1C(=O)O (stereo not drawn)	?	5.8%	10µM*
COC(=O)c1sccc1NC(=O)C1C2C=CC(C2)C1C(=O)O (stereo not drawn)	-1.6	-0.5%	3.7%
O=C(CSc1nc2ccccc2s1)c1sc2sc3ccccc3[n+]2c1O	nt	nt	-27.0%
Cn1c(=O)c2[nH]c(COCc3nc4c([nH]3)c(=O)n(C)c(=O)n4C)nc2n(C)c1=O	nt	nt	-6.8%
COc1cccc(CNC(=O)c2sc3ncccc3c2-n2c(C)ccc2C)c1OC	nt	-11.8%[46 µM]	nt
Cc1ccc(OC/C(O)=C(\C#N)c2nc3ccccc3s2)cc1	nt	?	0.7%
N#Cc1c(-c2ccccc2)nc(SCC(=O)Nc2ccccc2F)[nH]c1=O	nt	-11.3%	10µM*
N#Cc1c(-c2ccc(Br)cc2)nc2n(c1=O)CCCS2	2.4	-0.4%	8.91µM*
O=C(CCS(=O)(=O)c1ccccc1)Nc1ccc(-c2nc3ccccc3s2)c(O)c1	nt	-10.1%	11.2µM*
COc1ccc(CCNC(=O)COc2ccc(-c3ccccc3)cc2)cc1OC	15.1	-10.0%	10µM*
O=C(Nc1nnc(C2CCCCC2)s1)c1ccc(Br)s1	8.1	-1.7%	10µM*
CCOC(=O)c1c(NC(=O)C2C3C=CC(CC3)C2C(=O)O)sc(C)c1C (stereo not drawn)	nt	2.6%	-6.7%
CC1Cc2cc(/C(O)=C3/C(=O)C(=O)N(CCCn4ccnc4)C3c3ccncc3)ccc2O1 (stereo not drawn)	-26.9	6.1%	?
SMILES	IMPase inh	Lamin A splicing	IMPase Li inh
OC[C@@H]1[C@@H](c2ccc(Cl)cc2)C(c2cccc(Cl)c2)=NN1c1ccccc1	nt	nt	-9.0%
O=C1CC2(CCCC2)CC(=O)N1CCCCNC[C@H]1COc2ccccc2O1	-0.5	nt	19.6%
COc1ccc(CCNC(=O)CCCOc2ccc(C)cc2)cc1OC	nt	?	-0.2%
O=CN1CCc2c([nH]c3ccccc23)C1c1cccc2cccnc12 (stereo not drawn)	nt	nt	-2.2%
CC1Cc2cc(/C(O)=C3/C(=O)C(=O)N(CCCn4ccnc4)C3c3cccnc3)ccc2O1 (stereo not drawn)	-20.1	1.2%	11.2µM*
BrC(Br)C(Br)Br	nt	nt	8.7%
CCc1nc(SCC(=O)NNC(=O)c2ccc(OC)cc2)c2ccccc2n1	nt	6.7%[46 µM]	8.91µM*
COC(=O)[C@@]1(Cc2ccc(OC)cc2)[C@H]2c3cc(C(=O)N(C)C)n(Cc4ccc(C(F)(F)F)nc4)c3C[C@H]2CN1C(=O)c1ccccc1	nt	nt	6.9%
CCCC1(c2ccccc2)NC(=O)N(CC(=O)Nc2cc(C)on2)C1=O (stereo not drawn)	nt	?	4.4%
OCCNc1ncnc2c1ncn2[C@@H]1O[C@@H](CO)[C@H](O)[C@@H]1O	nt	nt	-5.3%
Cc1cc(Br)ccc1SCC(=O)OCC(=O)N1CCN(C(=O)c2ccco2)CC1	-5.4	6.2%	-9.0%[38.3 µM]
CC(=O)c1c(C)nc2ccc(Br)cc2c1C(=O)O	?	2.8%	1µM*
CNC(=O)[C@H](C)/C=C(\c1cccnc1)C(NC(=O)OCc1ccccc1)c1ccc(C(=O)OC)cc1 (stereo partly drawn)	nt	nt	-8.4%
CCc1nc(SCC(=O)Nc2nc3c(s2)CCCC3)c2ccccc2n1	?	2.9%	10µM*
